SMILES strings stand for the structures. Several values for one entry are separate records, joined by “and”; a condition that tells them apart may be missing. Identical values can stand only once. Results filed as inconclusive are left out. Unmarked numbers belong to inactive results. Activity calls are given as the source filed them. Calls come from the whole dose curve; as a rule, active = well fitted inhibition curve with a large enough effect; inconclusive = small, poorly fitted or top-dose-only effect; inactive = flat fitted curve, though single readings scatter.

In assay [1] the test system is CRL-7250. Nature of the assay: Cytotoxic Profiling of Annotated Libraries Using Quantitative High-Throughput Screening (AID 1296008). For max response: % is set by controls: 0 for no effect and ±100 for the full control effect. Particulars: Five cell lines viability, CellTiter-Glo ATP luminescence, 48-72 h; max response: stronger effect = lower value. In outline:
(§1)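 Cytotoxicity was measured as CellTiter-Glo ATP luminescence, read after 10 min at room temperature. Compound treatment of the cells lasted 48 or 72 hr at 37 degrees Celsius in a qHTS format.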

Assay [2] deals with HEK293. Described as above. As to conditions: Five cell lines viability, CellTiter-Glo ATP luminescence, 48-72 h; max response: stronger effect = lower value. In outline: as §1
Assay [3] relates to HaCat. Described as above. As to conditions: Five cell lines viability, CellTiter-Glo ATP luminescence, 48-72 h; max response: stronger effect = lower value. In outline:
as §1

Assay [4] deals with NIH3T3. Described as above. Particulars: Five cell lines viability, CellTiter-Glo ATP luminescence, 48-72 h; max response: stronger effect = lower value. The essentials: as §1
(In general: In ATP-based viability assays light output follows the ATP content of the culture.)

The test system of assay [5] is KB-3-1. Described as above. Particulars: Five cell lines viability, CellTiter-Glo ATP luminescence, 48-72 h; max response: stronger effect = lower value. In outline:
as §1

Assay [6] concerns HACAT. Briefly: qHTS assay to identify novel small-molecules to repurpose for Merkel cell carcinoma treatment (AID 1296009). Particulars: MCC and control cell lines, CellTiter-Glo viability, 72 h; series mostly up to 44.8 µM. The essentials:
(§2)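 Cell viability measured by CellTiter-Glo following 72 hr compound treatment at 37 degree celsius, with NPC and MIPE libraries tested in 8- and 11-point concentration series.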
(Quantitative high-throughput screening tests each substance at several concentrations.)

For assay [7], the system named is MCC-13. The description is as above. Particulars: MCC and control cell lines, CellTiter-Glo viability, 72 h; series mostly up to 46 µM. The essentials: as §2
Assay [8] relates to MCC-26. Described as above. As to conditions: MCC and control cell lines, CellTiter-Glo viability, 72 h; series mostly up to 46 µM. The essentials: as §2
Assay [9] concerns W2. Briefly: qHTS profiling for inhibitors of Plasmodium falciparum proliferation (AID 504749). Particulars: P. falciparum in erythrocytes, SYBR Green DNA, 72 h; series mostly up to 28.7 µM. The essentials:
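In a 72 h erythrocytic culture (37 C, humidified, 5% CO2) at 2.5% hematocrit and 0.3% starting parasitemia, compounds were tested; SYBR Green I in detergent lysis buffer stained parasite DNA overnight.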
Note: nearly all actives have a fitted effect of over 60% in size.
Potency is the fitted concentration of half-maximal effect.

Take `CC(C)(O)c1cc2nc(-c3cnc(N)nc3)nc(N3CCOCC3)c2s1`: the Potency in assay [1] was 148 nM (active) and 731 nM (active); in [2] it was 372 nM (active) and 1.3 µM (active); in assay [3], 264 nM (active) and 1.64 µM (active); in assay [4], 0.418 µM (active).

For `O=C(O)Cn1nnc(-c2cc(N3CCC(Oc4cc(F)ccc4Br)CC3)no2)n1`, the max response in [1] is 1.84% and -2.26%. For the same compound, the Potency is 1.18 µM (active) and 1.3 µM (active) in assay [2]; 3.72 µM (active) and 2.31 µM (active) in [5]. The result in assay [3] was inactive. For the same compound, the Potency entry in assay [6], in [7] and in assay [8] was “inactive” in each case.

As for `COc1cc(C)c(Sc2cnc(NC(=O)c3ccc(CNC(C)C(C)C)cc3)s2)cc1C(=O)N1CCN(C(C)=O)CC1` (stereo not given), the Potency is 23.5 µM (active) in [1]; 14.8 µM (active) and 11.6 µM (active) in assay [2]; 5900 nM (active) in assay [3]; 13.2 µM (active) and 13 µM (active) in assay [4].

With `CS(=O)(=O)N1CCN(Cc2cc3nc(-c4cccc5[nH]ncc45)nc(N4CCOCC4)c3s2)CC1`, the Potency in assay [1] is 1.05 µM (active) and 1.64 µM (active); in assay [2], 372 nM (active) and 1.84 µM (active); in [3], 29.6 nM (active); in assay [4] it was 296 nM (active) and 1.3 µM (active). Moreover, the Potency entry in assay [7] was “inactive”.

For the compound `O=C(Cc1ccc(-c2ccc(OCCN3CCOCC3)cc2)cn1)NCc1ccccc1`, the Potency in assay [1] was 23.5 nM (active) and 1.3 µM (active); in assay [2], 14.8 nM (active) and 184 nM (active); in assay [5], 26.4 nM (active) and 731 nM (active); in assay [7], 46.9 nM (active); in [8], 93.5 nM (active). Besides, the compound was classed as inactive in assay [3]. Moreover, in [6], the Potency result is “inactive”.

Turning to `COc1ccc(-c2cc3c(C)nc(N)nc3n(C3CCC(OCCO)CC3)c2=O)cn1` (stereo not given), the Potency in assay [1] was 23.5 nM (active) and 231 nM (active); in assay [2], 66.2 nM (active) and 411 nM (active); in assay [3], 52.6 nM (active) and 2.31 µM (active); in assay [5], 105 nM (active) and 517 nM (active); in assay [4] it was 1.3 µM (active); in assay [7] it was 1870 nM (active). Besides, the Potency in assay [8] is 1320 nM (active).

With `C[C@@H]1CN(CC(=O)Nc2ccc3c(c2)Cc2cccc(-c4cc(=O)cc(N5CCOCC5)o4)c2S3)C[C@H](C)O1`, the max response in assay [1] is -2.3%; in assay [5], -19.5%. Besides, in assay [2], the Potency was 18.7 µM (active). In assay [3], the outcome was inactive. Moreover, the Potency entry in assay [6], in assay [7] and in assay [8] was “inactive” throughout.

In the case of `CCN1CCN(CC(=O)Nc2ccc(-c3cccc4c(=O)cc(N5CCOCC5)oc34)c3sc4ccccc4c23)CC1`, the Potency in assay [1] was 2.35 µM (active); in assay [2], 1.18 µM (active); in [3] it was 935 nM (active); in assay [4] it was 1.05 µM (active).

Turning to `CCC1=C[C@@H]2CN(C1)Cc1c([nH]c3ccccc13)[C@@](C(=O)OC)(c1cc3c(cc1OC)N(C)[C@@H]1[C@@](O)(C(=O)OC)[C@H](OC(C)=O)[C@]4(CC)C=CCN5CC[C@]31[C@@H]54)C2`, the Potency in [9] was 190 nM (active); in assay [1] it was 0.0469 µM (active); in [2], 0.0235 µM (active); in assay [5] it was 16.6 nM (active). The max response in assay [3] is -8.6%.

With `O=C(O)C1(Cc2cccc(Nc3nccs3)n2)CCC(Oc2cccc(Cl)c2F)CC1` (stereo not given), in assay [1], the max response was -5.96% and -3.26%. In addition, the Potency was 2.64 µM (active) and 1.3 µM (active) in assay [2]; 5.26 µM (active) and 4.61 µM (active) in [3]; 2350 nM (active) in assay [5]; 10500 nM (active) in [7]. In addition, in [8], the Potency entry is “inactive”.

Take `Nc1cc(C(F)(F)F)c(-c2cc(N3CCOCC3)nc(N3CCOCC3)n2)cn1`: the Potency in assay [1] is 2.06 µM (active); in assay [2], 935 nM (active) and 2.31 µM (active); in assay [3], 1.18 µM (active) and 1.64 µM (active); in [5], 743 nM (active) and 1.46 µM (active); in assay [4], 1.05 µM (active) and 2.59 µM (active); in assay [7], 2960 nM (active). The Potency in assay [8] is 2350 nM (active).

`Cc1nc2ccc(CN(C)c3ccc(C(=O)N[C@@H](CCC(=O)O)C(=O)O)s3)cc2c(=O)[nH]1`: the max response in assay [1] is -19.7%; in [5], 1.14%. For the same compound, the figures for the Potency in assay [2], in assay [3] and in assay [4] were 0.0473 µM (active), 33.2 nM (active) and 0.119 µM (active), respectively. Further, the Potency entry in assay [8] was “inactive”.

As to `COc1cccc(-c2ccc(NC(=O)C3=C(C(=O)O)CCC3)c(F)c2)c1`, the max response in assay [1] was -3.86% and -6.53%; in assay [5] it was -19.3%. Also, in assay [2], the Potency is 7.43 µM (active) and 6.51 µM (active). Moreover, the compound was called inactive in assay [3]. In addition, the Potency result in [6], in assay [7] and in [8] was “inactive” throughout.

In the case of `Cc1cnc(Nc2ccc(F)cc2Cl)nc1-c1c[nH]c(C(=O)N[C@H](CO)c2cccc(Cl)c2)c1`, the Potency was 18.7 µM (active) and 20.6 µM (active) in [1]; 10.5 µM (active) in assay [4]. Further, the max response in assay [2] was -111%; in assay [3], -129%.

The record behind these values is PubChem BioAssay (NCATS).
